# Assay results reported in PubChem BioAssay (Tox21).
# Records with an inconclusive call do not appear. Entries that show only a call come without a potency. Values without a mark were called inactive. The source made the active and inactive calls. Unless noted, calls come from the whole dose curve.
# Assays:
# [1] = qHTS assay to identify small molecule antagonists of the vitamin D receptor (VDR) signaling pathway - cell viability counter screen (AID 743225; active = well fitted curve in the direction sought with a large enough effect in the repeat runs; an effect the other way counts as inactive or inconclusive; note: nearly all actives have a fitted effect of over 50% in size)
# Procedure, shortened: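 Cells (VDR-UAS-bla HEK 293T) are plated, rested 4 h at 37C, dosed with compound and 3 nM final 1-alpha,25-dihydroxy vitamin D3, and incubated 16 h. Viability is taken from CellTiter-Glo luminescence in the reporter wells.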
# [2] = qHTS assay to identify small molecule agonists of the NFkB signaling pathway (AID 1159509; active = well fitted curve in the direction sought with a large enough effect in the signal ratio in the repeat runs, not every such curve was filed as active; the % refers to the signal ratio; note: series mostly up to about 61 µM)
# Procedure, shortened: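 NFkB-bla ME-180 cells with a beta-lactamase reporter under an NF-kB response element were plated overnight, treated with compounds in DMSO for 5 hr at 37 C, then loaded with FRET substrate for 1.5 hr at room temperature.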
# [3] = qHTS assay to identify small molecule agonists of the NFkB signaling pathway - cell viability counter screen (AID 1159515); note: series mostly up to about 61 µM; nearly all actives have a fitted effect of over 55% in size
# Procedure, shortened: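 NFkB-bla ME-180 cells, 2,000/well, were plated overnight at 37 C, 5% CO2, then exposed to compounds in DMSO for 5 hr. After the bla FRET read, CellTiter-Glo was added to the same wells; luminescence was read after 30 min at room temperature.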
# [4] = qHTS assay to identify small molecule agonists of the endoplasmic reticulum stress response signaling pathway - cell viability counter screen (AID 1159517); note: series mostly up to about 61 µM; nearly all actives have a fitted effect of over 50% in size
# Procedure, shortened: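 Luminescence readout: CellTiter-Glo, 30 min RT, same wells as the ESRE-bla reporter read. HeLa ESRE-bla, 1,500 cells/well, o/n 37 C; cpd 5 hr 37 C/5% CO2.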
# [5] = qHTS assay to identify small molecule antagonists of the retinoid-related orphan receptor gamma (ROR-gamma) signaling pathway - cell viability counter screen (AID 1159520; active = well fitted curve in the direction sought with a large enough effect in the repeat runs; an effect the other way counts as inactive or inconclusive; note: nearly all actives have a fitted effect of over 50% in size)
# Procedure, shortened: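 Tet-on ROR gamma CHO cells (1,000/well) were plated 4 hr, given compounds in DMSO for 2 hr at 37 C, then induced with 1 uM final doxycycline for 16 hr. Viability was read as ATP by CellTiter-Glo luminescence after 30 min.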
# [6] = biological target: Nuclear receptor ROR-gamma (Homo sapiens) (UniProt P51449); assay: qHTS assay to identify small molecule antagonists of the retinoid-related orphan receptor gamma (ROR-gamma) signaling pathway (AID 1159521; active = well fitted curve in the direction sought with a large enough effect in the repeat runs; an effect the other way counts as inactive or inconclusive;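 note: CHO cells with doxycycline inducible ROR-gamma driving an RORE luciferase reporter; top concentration of the series differs between compounds; nearly all actives have a fitted effect of over 50% in size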)
# Procedure, shortened: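 RORγ antagonism is scored from reduced reporter luminescence in Tet-on CHO cells. Induction used 1 uM final doxycycline hyclate for 16 h at 37 C, following a 2 h compound exposure.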
# [7] = qHTS assay to identify small molecule agonists of the AP-1 signaling pathway - cell viability counter screen (AID 1159525); note: nearly all actives have a fitted effect of over 55% in size
# Procedure, shortened: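 ME-180 AP-1-bla, 2500 cells/well, Opti-MEM + 0.5% dialyzed FBS; overnight 37 °C; cpd 15-pt titration, 5 h 37 °C; CellTiter-Glo 30 min RT; luminescence read; normalised to TOAB and DMSO controls.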
# [8] = qHTS assay to identify small molecule agonists of the AP-1 signaling pathway (AID 1159526)
# [9] = biological target: Retinoic acid receptor RXR-alpha (Homo sapiens) (UniProt P19793); assay: qHTS assay to identify small molecule agonists of the RXR signaling pathway (AID 1159527); note: nearly all actives have a fitted effect of over 35% in size; note: potency is the fitted concentration of half-maximal effect
# Retinoic acid receptor RXR-alpha (Homo sapiens), sequence (P19793 whole entry, looked up): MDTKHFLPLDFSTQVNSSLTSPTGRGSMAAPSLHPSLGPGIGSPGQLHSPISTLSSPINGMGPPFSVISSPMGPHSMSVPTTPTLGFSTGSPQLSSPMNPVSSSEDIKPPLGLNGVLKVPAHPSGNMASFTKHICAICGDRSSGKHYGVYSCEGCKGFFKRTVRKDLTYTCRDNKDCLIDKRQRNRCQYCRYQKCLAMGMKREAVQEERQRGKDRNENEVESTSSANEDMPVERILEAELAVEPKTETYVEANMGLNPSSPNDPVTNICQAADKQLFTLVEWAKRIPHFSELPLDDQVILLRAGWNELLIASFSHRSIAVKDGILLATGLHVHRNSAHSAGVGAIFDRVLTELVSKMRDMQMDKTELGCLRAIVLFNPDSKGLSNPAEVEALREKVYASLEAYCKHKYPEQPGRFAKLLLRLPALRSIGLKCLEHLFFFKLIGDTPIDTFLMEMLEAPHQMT
# Procedure, shortened: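 qHTS of the Tox21 10K library in GeneBLAzer RXR-alpha HEK 293T cells carrying a beta-lactamase reporter […]; 16 hr treatment, 9-cis retinoic acid as agonist control, FRET read-out.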
# [10] = qHTS assay to identify small molecule agonists of the endoplasmic reticulum stress response signaling pathway (AID 1159516; active = well fitted activation curve with a large enough effect in the signal ratio in the repeat runs, not every such curve was filed as active; the % refers to the signal ratio)
# Procedure, shortened: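 CellSensor ESRE-bla HeLa cells, carrying a beta-lactamase reporter driven by the ER stress response element, were plated overnight and exposed to compounds for 5 hr at 37 C. Reporter activity was read as FRET substrate fluorescence after 2 hr at room temperature.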
smiles,measurement,setting,value
O=C(O)/C=C/c1ccc(O)c(O)c1,Potency,[1],inactive
same,outcome,[2],inactive
same,Potency,[3],inactive
same,Potency,[4],inactive
same,Potency,[5],inactive
same,Potency,[6],inactive
same,Potency,[7],inactive
same,outcome,[8],inactive
Cc1cc(CCC(=O)OCCOCCOCCOC(=O)CCc2cc(C)c(O)c(C(C)(C)C)c2)cc(C(C)(C)C)c1O,outcome,[2],inactive
same,Potency,[3],inactive
same,Potency,[4],inactive
same,Potency,[5],inactive
same,Potency,[6],inactive
same,Potency,[7],inactive
same,outcome,[8],inactive
same,Potency,[9],inactive
COC(=O)Nc1nc2ccc(C(=O)C3CC3)cc2[nH]1,Potency,[1],inactive
same,outcome,[2],inactive
same,Potency,[3],inactive
same,Potency,[10],inactive
same,Potency,[7],inactive
same,outcome,[8],inactive
C=Cc1ccc(OC(C)=O)cc1,Potency,[1],inactive
same,outcome,[2],inactive
same,Potency,[3],inactive
same,Potency,[4],inactive
same,Potency,[5],inactive
same,Potency,[6],inactive
same,Potency,[7],inactive
same,outcome,[8],inactive
same,Potency,[9],inactive
Cc1ccc(N(CC2=NCCN2)c2cccc(O)c2)cc1,Potency,[1],inactive
same,outcome,[2],inactive
same,Potency,[3],inactive
same,Potency,[4],inactive
same,Potency,[5],inactive
same,Potency,[6],inactive
same,Potency,[7],inactive
same,outcome,[8],inactive
same,Potency,[9],inactive
N[C@@H](Cc1cc(I)c(O)c(I)c1)C(=O)O,Potency,[1],inactive
same,outcome,[2],inactive
same,Potency,[3],inactive
same,Potency,[4],inactive
same,Potency,[5],inactive
same,Potency,[6],inactive
same,Potency,[7],inactive
same,outcome,[8],inactive
same,Potency,[9],inactive
CCCCCCCC/C=C/C(=O)O,Potency,[1],inactive
same,outcome,[2],inactive
same,Potency,[3],inactive
same,Potency,[4],inactive
same,Potency,[5],inactive
same,Potency,[6],inactive
same,Potency,[7],inactive
same,outcome,[8],inactive
O=C(O)c1ccc(O)cc1O,Potency,[1],inactive
same,outcome,[2],inactive
same,Potency,[3],inactive
same,Potency,[4],inactive
same,Potency,[5],inactive
same,Potency,[6],inactive
same,Potency,[7],inactive
same,outcome,[8],inactive
same,Potency,[9],inactive
COc1ccc(C)cc1,Potency,[1],inactive
same,outcome,[2],inactive
same,Potency,[3],inactive
same,Potency,[4],inactive
same,Potency,[5],inactive
same,Potency,[6],inactive
same,Potency,[7],inactive
same,outcome,[8],inactive
same,Potency,[9],inactive
O=C(O)CN1C(=O)c2cccc3cccc(c23)C1=O,Potency,[1],inactive
same,outcome,[2],inactive
same,Potency,[3],inactive
same,Potency,[4],inactive
same,Potency,[5],inactive
same,Potency,[6],inactive
same,Potency,[7],inactive
same,outcome,[8],inactive
same,Potency,[9],inactive
CCCCC[C@H](O)/C=C/[C@H]1[C@H](O)CC(=O)[C@@H]1C/C=C\CCCC(=O)O,Potency,[1],inactive
same,outcome,[2],inactive
same,Potency,[3],inactive
same,Potency,[4],inactive
same,Potency,[5],inactive
same,Potency,[6],inactive
same,Potency,[7],inactive
same,outcome,[8],inactive
COC(=O)CC(C(C)=O)C(=O)OC (stereo not given),Potency,[1],inactive
same,outcome,[2],inactive
same,Potency,[3],inactive
same,Potency,[4],inactive
same,Potency,[7],inactive
same,outcome,[8],inactive
same,Potency,[9],inactive
CC1CCCC(=O)C1=O (stereo not given),Potency,[1],inactive
same,outcome,[2],inactive
same,Potency,[3],inactive
same,Potency,[4],inactive
same,Potency,[5],inactive
same,Potency,[7],inactive
same,outcome,[8],inactive
CC1=CC[C@@H]2C[C@H]1C2(C)C,"viability change, negative = cytotoxic",[1],-2.02% [at 15.1 µM]
same,activation,[2],-0.527% [at 15.1 µM]
same,"activity, negative = cytotoxic",[3],15.3% [at 15.1 µM]
same,"activity change, negative = cytotoxicity",[4],30.1% [at 15.1 µM]
same,"activity change, negative = inhibition",[6],-7.14% [at 19 µM]
same,"viability change, negative = cytotoxic",[7],0.876% [at 15.8 µM]
same,activation,[8],4.37% [at 15.8 µM]
COc1cc(NC(C)CCCN)c2ncccc2c1 (stereo not given),Potency,[1],inactive
same,outcome,[2],inactive
same,Potency,[3],inactive
same,Potency,[4],inactive
same,Potency,[5],inactive
same,Potency,[7],inactive
same,outcome,[8],inactive
CCOC(=O)c1ccc(NC(=O)CN2CCCCC2)cc1,Potency,[1],inactive
same,outcome,[2],inactive
same,Potency,[3],inactive
same,Potency,[4],inactive
same,Potency,[5],inactive
same,Potency,[7],inactive
same,outcome,[8],inactive
same,Potency,[9],inactive
O=C(O)CCCc1c[nH]c2ccccc12,Potency,[1],inactive
same,outcome,[2],inactive
same,Potency,[3],inactive
same,Potency,[4],inactive
same,Potency,[5],inactive
same,Potency,[7],inactive
same,outcome,[8],inactive
NC(=O)CCCCC(N)=O,Potency,[1],inactive
same,outcome,[2],inactive
same,Potency,[3],inactive
same,Potency,[4],inactive
same,Potency,[5],inactive
same,Potency,[7],inactive
same,outcome,[8],inactive
same,Potency,[9],inactive
CC/C=C\C/C=C\C/C=C\CCCCCCCC(=O)OCC,outcome,[2],inactive
same,Potency,[3],inactive
same,Potency,[4],inactive
same,Potency,[6],inactive
same,Potency,[7],inactive
same,outcome,[8],inactive
CC(=O)OCCC(C)CC(C)(C)C (stereo not given),Potency,[1],inactive
same,outcome,[2],inactive
same,Potency,[3],inactive
same,Potency,[4],inactive
same,Potency,[6],inactive
same,Potency,[7],inactive
same,outcome,[8],inactive
same,Potency,[9],11 µM (active)
Nc1ccc(NC(=O)c2ccc(N)cc2)cc1,Potency,[3],inactive
same,Potency,[10],inactive
same,Potency,[5],inactive
same,Potency,[6],inactive
same,Potency,[7],inactive
same,outcome,[8],inactive
O=C1c2ccccc2C(=O)c2c(O)ccc(O)c21,outcome,[2],inactive
same,Potency,[3],inactive
same,Potency,[4],inactive
same,Potency,[6],inactive
same,Potency,[7],inactive
same,outcome,[8],inactive
same,Potency,[9],inactive
COc1cc(NS(=O)(=O)c2ccc(N)cc2)nc(C)n1,Potency,[1],inactive
same,outcome,[2],inactive
same,Potency,[3],inactive
same,Potency,[4],inactive
same,Potency,[6],inactive
same,Potency,[7],inactive
same,outcome,[8],inactive
same,Potency,[9],inactive
COc1cc(OC)c2ccc(=O)oc2c1,Potency,[1],inactive
same,outcome,[2],inactive
same,Potency,[3],inactive
same,Potency,[4],inactive
same,Potency,[5],inactive
same,Potency,[7],inactive
same,outcome,[8],inactive
CC(=O)c1ccc[nH]1,Potency,[1],inactive
same,outcome,[2],inactive
same,Potency,[3],inactive
same,Potency,[4],inactive
same,Potency,[5],inactive
same,Potency,[7],inactive
same,outcome,[8],inactive
O=C(O)CCC(=O)c1ccc(-c2ccccc2)cc1,Potency,[1],inactive
same,outcome,[2],inactive
same,Potency,[3],inactive
same,Potency,[4],inactive
same,Potency,[5],inactive
same,Potency,[7],inactive
same,outcome,[8],inactive
CC(C)(C)CCCCCCOC(=O)c1ccccc1C(=O)OCCCCCCC(C)(C)C,Potency,[1],inactive
same,outcome,[2],inactive
same,Potency,[3],inactive
same,Potency,[4],inactive
same,Potency,[5],inactive
same,Potency,[6],inactive
same,Potency,[7],inactive
same,outcome,[8],inactive
CCCCCCCC(=O)OCCCCCC,Potency,[1],inactive
same,outcome,[2],inactive
same,Potency,[3],inactive
same,Potency,[4],inactive
same,Potency,[5],inactive
same,Potency,[6],inactive
same,Potency,[7],inactive
same,outcome,[8],inactive
